Most compounds without a hit are left out; they make up all but 2.1% or so of the library.
TDP-43 yeast inh: TDP-43 toxicity inhibition in yeast | TDP-43 expressing yeast growth rescue, BacTiter-Glo, 24 h | Potency, µM (series often up to 46.1 µM), inactives show top-dose growth rescue (activation), most hits filed as activators | 410,000 tested, 1.8% active | AID 652104; further: % of control where 0% means no effect; nearly all actives have a fitted effect of over 50% in size
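In this qHTS, compounds that restore growth of yeast expressing TDP-43 appear as activators. Cells (OD600=0.02, galactose medium, raffinose-pregrown) are incubated with compound 24 hr at 30 deg C and growth is quantified by BacTiter-Glo.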
aSyn rescue: rescues yeast growth from alpha-synuclein toxicity; Potency, µM (doses to about 46.1 µM), without a hit: at the top dose growth rescue (activation), usual class: activators; Yeast expressing alpha-synuclein, growth rescue, BacTiter-Glo, 24 h; 370,000 tested, 0.14% active; further: % of control where 0% means no effect; nearly all actives have a fitted effect of over 65% in size
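Rescue of yeast growth: cells expressing toxic alpha-synuclein, induced in galactose at OD600 0.02, incubated with compound 24 h at 30 C. ATP luminescence quantified growth; inhibitors of toxicity appear as activators.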
Abeta rescue: restores growth of yeast expressing A-beta42 peptide; yeast expressing A-beta42, growth rescue, OD600, 48 h; response scale: 0% DMSO, 100% iron-clioquinol control; Potency, µM (top dose mostly 46.1 µM), most hits filed as activators; 410,000 tested, 0.063% active; further: nearly all actives have a fitted effect of over 55% in size
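Yeast growth medium received pinned compounds, then yeast cells expressing toxic A-beta were added; plates incubated at 30 C for 48 hr. Growth read as absorbance at 600 nm, normalized to DMSO and equimolar FeCl3 plus clioquinol controls.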
FUS yeast rescue: FUS proteinopathy suppression in yeast; S. cerevisiae FUS-expressing, growth rescue, OD600, 24 h; Potency, µM (doses to about 76.6 µM), hits mostly activators; 390,000 tested, 0.24% active;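 further: plate controls were DMSO vehicle for no effect and reference control for full effect; nearly all actives have a fitted effect of over 55% in size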
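Yeast expressing FUS under galactose induction, OD 0.005 in 2% galactose medium; compounds in a dilution series, 24 h at 30C. Growth rescue by absorbance at 600 nm; CP55940 positive control, DMSO negative.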
* marks the source's active call; other numbers are inactive results; i = inactive; ? = inconclusive; / = no result shown; [ ] = dose if it differs, or a comment. The call rests on the fitted dose curve; in most records, active means well fitted curve in the direction sought with a large enough effect; inconclusive means small, poorly fitted or top-dose-only effect, or another doubt; inactive means no such curve, though single readings can be large; an effect the other way counts as inactive or inconclusive. Potency means the concentration at half of the fitted maximal effect.

SMILES	TDP-43 yeast inh	aSyn rescue	Abeta rescue	FUS yeast rescue
CC(CC(=O)c1cccs1)CC(=O)c1cccs1	3%	-11%	i	i
COc1ccc(C)cc1NC(=O)C(Sc1nnc2ccccn12)c1ccccc1 (stereo not given)	-4%	-11%	i	/
O=C(c1ccco1)N1CCN(c2nc3c(F)cc(F)cc3s2)CC1	?	/	i	i
CCOC(=O)c1cc(-c2ccc(OC)cc2)n(CCC(=O)NCCc2ccccc2)c1C	32µM*	/	i	?
COc1ccccc1NC(C)C(=O)c1c[nH]c2ccccc12 (stereo not given)	/	-13%	/	/
CCOc1ccc(/C=C/c2nc(C#N)c(N(C)C)o2)cc1	?	/	i	i
CCOc1cccc(C2c3c(-c4cc(C)ccc4O)n[nH]c3C(=O)N2Cc2ccco2)c1 (stereo not given)	16%	/	?	i
Clc1ccc(-c2nc3ccc(Cl)cn3c2Cc2ccccc2)cc1	20µM*	25%	i	i
COc1ccc(CCNC(=O)CCc2c(C)nc3cc(-c4ccccc4OC)nn3c2C)c(OC)c1	18µM*	/	i	?
Cn1c(Cc2cccs2)nnc1SCC(=O)Nc1ccc2c(c1)OCO2	/	/	/	i
COc1ccc(-c2nc(CCNC(=O)c3c(F)cccc3Cl)cs2)cc1	18µM*	/	i	i
CC(=O)n1c2c(c3ccccc31)OC(N)=C(C#N)C2c1ccc(C(C)C)cc1 (stereo not given)	1%	20µM*	i	i
Cc1cccc2c(C(=O)N3CCN(C(=O)c4ccco4)CC3)cc(-c3cccc(Br)c3)nc12	28µM*	11%	i	i
S=c1nc(C2CCCCC2)n(-c2ccccc2)[nH]1	3%	-4%	13µM*	i
COC(=O)c1ccccc1NC(=S)NC(=O)c1ccccc1	?	-15%	i	i
Cc1ccc(S(=O)(=O)N2CCN(C(=O)COC(=O)c3ccccc3Cl)CC2)c(C)c1	25µM*	24%	i	i
COc1ccccc1-c1cc(C(F)(F)F)nc(N2CCOCC2)n1	22µM*	-27%	i	i
CCOC(=O)N1CCN(C(=O)C[C@@H]2C[C@@]3(C(=O)OC)CCCCC=C3N(Cc3ccc(Cl)cc3Cl)C2=O)CC1	22µM*	19%	i	?
Cc1c(C(=O)NCc2ccc(Cl)cc2)sc2nc3n(c(=O)c12)CCCC3	?	/	i	i
Cc1ccc(-c2nc(=Nc3c(C)cc(C)cc3C)sn2-c2ccccc2)cc1	/	-45%	/	/
CS/C(N)=N/C(=S)Nc1cccc(Cl)c1	?	4%	13µM*	i
CC(=O)CSc1nc(-c2ccccc2)[nH]c1S(=O)(=O)c1ccc(C)cc1	14%	/	i	i
Cc1ccc(O)c(NC(=O)c2ccc(Br)c(S(=O)(=O)N3CCCCC3)c2)c1	?	/	i	i
CCOc1cc2sc(N3CCC(C(=O)Nc4ccc(C(C)C)cc4)CC3)nc2cc1Br	23%	0%	i	i
N#Cc1cccnc1N1CCN(C(=O)c2ccc3c(c2)S(=O)(=O)c2ccccc2C3=O)CC1	-18%	0%	i	i
SMILES	TDP-43 yeast inh	aSyn rescue	Abeta rescue	FUS yeast rescue
Cc1ccc2c(c1)-c1cc(C)nn1C(c1sccc1C)N2 (stereo not given)	?	-16%	i	i
CC(C)OCCCNc1ncnc2sc3c(c12)CCCC3	0%	/	i	i
O=C(/C=C/Nc1cccc([N+](=O)[O-])c1)c1ccco1	-1%	13µM*	i	i
Cc1ccc(S(=O)(=O)c2nc(S(C)(=O)=O)sc2N(C)Cc2ccccc2)cc1	29%	/	i	?
CC(=O)N(C)c1ccc(C=C2C=Cc3ccccc32)cc1	14µM*	5%	i	/
O=C(CSc1ccc(-c2ccccn2)nn1)N1CCCc2ccccc21	19%	6%	i	i
COc1ccc(CN(Cc2ccccc2)C(=O)c2ccno2)cc1COc1ccc(NC(C)=O)cc1	/	0%	/	/
Cn1c(SC2CCCC2)nnc1-c1ccco1	/	/	/	i
Cc1cc2c(cc1S(=O)(=O)N(CCO)Cc1ccccc1)OCC(=O)N2	6%	/	i	i
CC1CCN(c2nc(Cl)nc(Nc3ccc([N+](=O)[O-])cc3)n2)CC1	20µM*	8%	i	/
Cc1ccc(Cc2c(C)nc3nc(SCC(=O)NCCC(C)C)nn3c2C)cc1	5%	/	i	i
O=C(c1cc(-c2ccc(O)cc2)on1)N1CCc2ccccc2C1	14µM*	-8%	i	i
O=C(NCCS(=O)(=O)N1CCN(c2ccc(F)cc2)CC1)C(c1ccccc1)c1ccccc1	5%	/	i	i
O=C(CSc1ccc2c(c1)OCCO2)Nc1ccc(Cl)cn1	11µM*	8%	i	i
COc1ccc(-n2nc(C(=O)NCCc3ccc(Cl)cc3)c3c4ccccc4n(C)c3c2=O)cc1	12%	/	i	i
COc1ccc(-n2nc(C(=O)NCC(=O)NCC3COc4ccccc4O3)c3ccccc3c2=O)cc1OC (stereo not given)	-2%	0%	i	18µM*
c1ccc(-c2nnc(N3CCCC3)nc2-c2ccccc2)cc1	18µM*	-7%	i	i
Cc1cc(OCCn2c(C3CC(=O)N(Cc4ccc(F)cc4)C3)nc3ccccc32)ccc1Cl (stereo not given)	4%	/	i	i
CCc1c(-c2ccccc2)nc2ccccc2c1C(=O)NCc1ccc(C)cc1	35µM*	/	i	?
CCOc1ccc2nc(SCC(=O)NC(=O)NCc3ccco3)sc2c1	-33%	-6%	i	i
Cc1nc2cc(NCc3nc4ccccc4n3Cc3ccccc3)ccc2n1C	-11%	-8%	i	/
Cc1ccccc1-c1nnc2c3ccccc3c(C)nn12	3%	0%	i	i
Cc1cccnc1NC(=O)Nc1cccs1	5µM*	0%	i	i
Cc1cccc(COC[C@H](CC(C)C)N2CCN(C(=O)c3ccc(C(C)(C)C)cc3)CCC2=O)c1	22µM*	-26%	i	?
COc1cc(NC(=O)CC(C)S(=O)(=O)c2cc3c4c(c2)CCN4C(=O)CC3)cc(OC)c1 (stereo not given)	4%	/	i	i
SMILES	TDP-43 yeast inh	aSyn rescue	Abeta rescue	FUS yeast rescue
CCCn1cc(S(=O)(=O)c2ccccc2)c(=O)c2cc(F)c(N3CCCC(C)C3)cc21 (stereo not given)	22%	/	i	i
O=C(COC(=O)/C=C/c1ccc(Cl)c(Cl)c1)NC1CCCC1	10µM*	-13%[1.84 µM]	i	i
O=C1c2ccccc2C(=O)N1CCSc1n[nH]c(=S)s1	20µM*	10%	i	/
O=C(Nc1cccs1)Nc1ccccc1Cl	12%	-11%	i	i
Cc1nc2nncn2c(N2CCN(c3ccccc3)CC2)c1C	?	/	i	i
CCN(CC)c1ccc2cc(-c3nc(-c4cccs4)no3)c(=O)oc2c1	21%	/	i	i
O=[N+]([O-])c1ccc(CNc2ccc(Cl)cc2)s1	?	-9%	?	i
